# Source: the supplement of paper PMC9433436
# ± gives the standard deviation of the averaged measurements. Whole data set: some 4,100 sequences, median “relative kcat/Km (krel) vs genomic leader AAAGAU” near 1.7, cut for the highest 2% near 6.5. The list comes from a sample in which the highest values are over-represented; it also holds similar and randomly drawn sequences.
# Molecular target: T1, E. coli RNase P holoenzyme (M1 P RNA + rnpA protein) (UniProt P0A7Y8)
# T1 sequence: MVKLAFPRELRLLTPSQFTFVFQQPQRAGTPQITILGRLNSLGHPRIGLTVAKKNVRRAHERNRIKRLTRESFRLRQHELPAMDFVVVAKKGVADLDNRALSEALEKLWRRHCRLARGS
# Experiment: relative kcat/Km (krel) vs genomic leader AAAGAU (relative (reference leader = 1)); higher = faster RNase P cleavage
# Procedure: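 HTS-Kin: a pool of ptRNA-Met (21C construct) with all 4096 combinations of 5' leader nucleotides N(-6) to N(-1) was processed in vitro by E. coli RNase P (P RNA + rnpA/C5 protein) under multiple-turnover conditions at 37 C, pH 8, 17.5 mM MgCl2. Residual substrate was Illumina-sequenced at several fractions reacted, and relative kcat/Km (krel) was computed by internal competition kinetics, calibrated to the genomic leader (AAAGAU = 1). The listed hexamer is the varied N(-6)..N(-1) leader (DNA letters), and it sits between a fixed 5' stem-loop flank (GCAUGCACGAAAGUGCGUGCUAUGAA) and the mature tRNA-Met starting GGCUACGUAGCUCAGUUGG. Two technical replicates are averaged.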
# [1] = fraction of substrate reacted: ~9-10% (9.79% repeat 1, 9.1% repeat 2)
# [2] = fraction of substrate reacted: ~13-16% (15.68% repeat 1, 13.17% repeat 2)
# [3] = fraction of substrate reacted: ~26-29% (28.66% repeat 1, 26.4% repeat 2)
Sequence,relative kcat/Km [1],relative kcat/Km [2],relative kcat/Km [3]
ATGAGA,0.619 ± 0.34,0.964 ± 0.71,2.28 ± 0.37
CCCTCC,3.55 ± 1.1,3.38 ± 0.94,4.21 ± 1.1
CACAAA,3.35 ± 0.11,4.93 ± 1.2,6.59 ± 2.9
CTCCGA,4.78 ± 2,5.35 ± 1.6,8.07 ± 3.3
GGGTGC,0.876 ± 0.24,0.837 ± 0.025,1.04 ± 0.35
CACAGC,3.88 ± 1.2,4.31 ± 1.1,5.98 ± 2.7
TACAGT,,,2.94 ± 2.7
AGAAAG,1.38 ± 1.3,1.14 ± 0.7,2.2 ± 0.47
ACTTTG,,,1.31 ± 0.45
GGGGCC,0.798 ± 0.048,0.576 ± 0.47,0.579 ± 0.14
GCAATT,,0.851 ± 0.064,1.21 ± 0.26
CTTTAA,3.07 ± 1.6,3.8 ± 0.23,5.72 ± 2
TGTCAA,3.03 ± 1.6,3.56 ± 0.18,5.75 ± 2.1
TTCTGC,4.12 ± 0.25,5.95 ± 2.2,8.28 ± 3.5
ACATAC,3.09 ± 1.3,3.78 ± 0.48,6.1 ± 2.7
GAGTTT,1.6 ± 0.65,1.28 ± 0.17,2.05 ± 0.46
GTTAAG,,1.6 ± 0.16,2.65 ± 0.77
CCTGGT,,,2.47 ± 0.83
GTCAAT,3.17 ± 0.8,4.56 ± 1.9,7.14 ± 3.8
AAGCAC,2.14 ± 1.2,1.53 ± 0.4,3.12 ± 1.2
TCTCGA,3.05 ± 0.36,3.16 ± 0.42,4.89 ± 2
CACATT,3.5 ± 1.3,4.74 ± 0.66,6.23 ± 2.3
CCCCGA,3.63 ± 1.8,4.05 ± 0.29,4.96 ± 1.9
AAATAA,2.68 ± 1.5,2.92 ± 0.98,3.44 ± 1.2
TACGCA,2.71 ± 1.7,4.27 ± 0.58,6.64 ± 3.4

Sequence,relative kcat/Km [1],relative kcat/Km [2],relative kcat/Km [3]
GATTAG,2.16 ± 2.1,2.42 ± 0.093,3.68 ± 1.1
CCAGAC,2.22 ± 0.29,2.1 ± 1.1,3.22 ± 0.77
CGGAGG,0.395 ± 0.29,,
ACCCGT,1.55 ± 1.5,1.9 ± 1.9,1.96 ± 1.4
ATTCCA,2.17 ± 0.89,2.11 ± 0.63,1.93 ± 0.82
AGTTTA,2.86 ± 0.36,3.18 ± 0.34,4.93 ± 2.3
ATCGAT,1.99 ± 0.67,3 ± 0.7,3.36 ± 1.2
TCCTCT,3.55 ± 1.7,4.68 ± 1,6.72 ± 2.6
ATCAAA,3.96 ± 1.9,5.34 ± 0.78,7.44 ± 3.2
TCAATT,2.1 ± 1.1,1.92 ± 0.12,2.3 ± 0.3
GATTAA,3.21 ± 0.97,3.86 ± 0.81,5.57 ± 2.6
TTCAGC,5.19 ± 1.6,6.48 ± 1.2,9.03 ± 3.9
TGCTAG,1.97 ± 1.5,1.376 ± 0.0054,2.44 ± 0.12
ACTAAC,1.48 ± 0.31,1.42 ± 0.44,2.32 ± 0.65
GGGTTC,0.445 ± 0.035,0.916 ± 0.37,0.82 ± 0.16
CTTTAC,4.38 ± 1.7,4.59 ± 1.3,6.2 ± 1.9
GTCATG,,1.48 ± 0.37,3.5 ± 0.91
TCCGCA,4.56 ± 2.3,5.02 ± 0.26,6.95 ± 2.4
CCGCAG,,,1.14 ± 1.1
CATTTC,2.59 ± 0.64,2.31 ± 0.88,4.06 ± 1.9
TTCATA,4.76 ± 2.5,6.15 ± 0.55,8.54 ± 3.2
GGCATT,1.85 ± 0.77,2.15 ± 0.27,3.37 ± 1.4
CTCATC,3.63 ± 1,4.57 ± 0.43,6.8 ± 2.4
TTCAAT,4.1 ± 1.6,5.53 ± 0.71,9.07 ± 3.9
GGATGC,1.44 ± 0.27,1.71 ± 0.79,2.74 ± 1

Sequence,relative kcat/Km [1],relative kcat/Km [2],relative kcat/Km [3]
CACCAT,4.34 ± 1.2,4.72 ± 0.96,7.01 ± 2.9
GGTCAA,0.981 ± 0.11,1.45 ± 0.14,1.83 ± 1.1
AGTCTT,3.48 ± 0.67,3.72 ± 0.46,5 ± 2.2
CCTACG,,,1.4 ± 0.03
CGCCAA,2.95 ± 0.91,3.15 ± 0.75,5.09 ± 1.8
CCCCAT,1.7 ± 1.5,3.312 ± 0.011,4.95 ± 1.3
CTTCTT,2.75 ± 1.4,3.05 ± 0.55,3.45 ± 0.96
GCTAGG,1.3 ± 0.58,,0.775 ± 0.23
CTCAGA,4.71 ± 1.4,5.99 ± 1,8.03 ± 2.7
AGTTCT,2.55 ± 0.89,3.08 ± 1.2,4.6 ± 1.6
TACGCG,1.87 ± 1.1,1.66 ± 0.44,3.13 ± 0.89
GTCGAA,4.23 ± 1.8,5.6 ± 0.65,8.71 ± 2.8
GGTAGA,2.41 ± 0.65,2.19 ± 0.26,3.13 ± 1.6
AAGGGT,,,0.872 ± 0.84
ATCCAG,1.67 ± 0.93,1.77 ± 0.18,3.83 ± 0.61
GCCTGC,2.23 ± 0.7,3.39 ± 0.37,4.68 ± 2.1
ATCAGG,0.528 ± 0.016,,1.41 ± 0.062
TAAGGT,,,3.06 ± 1.8
GTGCAA,1.89 ± 1.4,1.25 ± 0.53,1.32 ± 0.22
GCCTAC,3.67 ± 1.2,4.5 ± 0.39,6.1 ± 2.4
ATCCGG,,0.394 ± 0.063,0.881 ± 0.16
TAATCT,1.87 ± 1.1,3.08 ± 0.23,4.22 ± 1.6
GACCAC,2.53 ± 1.4,3.51 ± 0.65,5.22 ± 1.2
CAGCTA,1.51 ± 0.56,1.21 ± 0.27,1.85 ± 0.51
AATGCC,2.38 ± 1.7,1.43 ± 0.1,1.48 ± 0.22

Sequence,relative kcat/Km [1],relative kcat/Km [2],relative kcat/Km [3]
GACAGC,3.44 ± 1,4.06 ± 0.54,5.59 ± 1.6
TCTACA,1.43 ± 0.68,1.87 ± 0.44,2.46 ± 1.1
CATTAT,4.62 ± 1.6,6.32 ± 1.1,8.59 ± 3.6
GAAGAT,1.93 ± 1.7,1.36 ± 0.085,1.34 ± 0.35
GACAGA,3.09 ± 0.71,4.59 ± 1.2,6.53 ± 2.4
AGAAAA,3.05 ± 0.94,2.65 ± 0.37,3.92 ± 1.1
CTCGAG,1.8 ± 0.06,1.72 ± 1.4,3.97 ± 1.3
GTCTTA,4.14 ± 1.1,5.78 ± 0.74,7.65 ± 2.9
AACGAC,3.67 ± 0.53,4.57 ± 1.6,5.98 ± 2.1
GCTATC,1.45 ± 0.98,0.842 ± 0.77,1.645 ± 0.013
AATACC,1.49 ± 0.43,1.431 ± 0.0097,1.56 ± 0.25
GGAGCT,1.22 ± 0.62,0.705 ± 0.57,1.64 ± 0.58
GCCAAC,1.34 ± 0.25,1.28 ± 1.1,3.94 ± 1
GGAGCC,1.22 ± 0.046,0.902 ± 0.094,1.3 ± 0.38
TCAGCT,1.54 ± 0.23,0.491 ± 0.47,1.24 ± 0.075
CTATAG,2.47 ± 1.2,1.823 ± 0.012,3.4 ± 0.44
TTTAAT,3.19 ± 1.8,3.87 ± 0.24,5.8 ± 2.3
AGACGT,,,1.98 ± 1.9
TGTTAG,2.17 ± 1.1,2.36 ± 0.065,4.6 ± 1.1
CCGACA,0.997 ± 0.31,,0.842 ± 0.8
GTCCTC,3.46 ± 0.61,4.33 ± 0.75,6.46 ± 3
TGGCGG,0.44 ± 0.28,,0.962 ± 0.067
TTCGCC,4.66 ± 1.2,6.09 ± 1.6,9.48 ± 3.8
TGAATC,1.86 ± 0.16,1.84 ± 0.4,2.53 ± 0.78
